Drawing on ChEMBL document CHEMBL1157539, “Thousands of chemical starting points for antimalarial lead identification” (Nature, 2010), this text covers Inhibition for eleven compounds.

Common to all, as to type: functional
Test [1] concerns Plasmodium falciparum. In words: GSK_TCMDC: Inhibition of Plasmodium falciparum 3D7 in whole red blood cells, using parasite LDH activity as an index of growth. Test compounds present at 2uM.
Test [2] concerns Plasmodium falciparum. Description: GSK_TCMDC: Inhibition of Plasmodium falciparum Dd2 in whole red blood cells, using parasite LDH activity as an index of growth. Test compounds present at 2uM.
For test [3], the system named is HepG2. In words: GSK_TCMDC: Percent inhibition of human HepG2 cell line. Test compounds present at 10uM.

Broadly, the Inhibition is the percentage by which the read-out fell short of the control. Consider `Cc1c(Cc2ccc(C(C)C)cc2)cnc2nc(N)nc(N)c12`, for which the Inhibition in test [1] was determined as 97%; in test [2], 0%.
As for `Cc1ccccc1C1CCN(C2CCC(NC(=O)c3ccc(-c4ccccc4F)o3)CC2)CC1` (stereo unspecified), the Inhibition in test [1] came to 99%; in test [2] it was 66%; in test [3], 42%.
For the compound `Cc1cc2cc(/C=C/C(=O)NC3CCC(CCN4CCc5ccc(C#N)cc5CC4)CC3)ccc2[nH]1.Cl` (stereo unspecified), the Inhibition was 85% in test [1], 49% in test [2] and 6% in test [3].
In the case of `COc1ccc(-c2cc3ncn(CC(=O)N4CCN(c5cccc(OC)c5)CC4)c(=O)c3s2)cc1`, the Inhibition in test [1] is given as 84%; in test [2], 26%; in test [3], 49%.
For `Cl.c1ccc2c(c1)ncn2-c1ccnc(Nc2ccncc2)n1`, the Inhibition in test [1] amounted to 89%; in test [2], 80%; in test [3], 0%.
For `Cc1nc(C)c(-c2ccc(Oc3cccc(OC(F)(F)F)c3)cc2)c(O)c1Cl`, the Inhibition in test [1] and in test [2] was 97% each time.
In the case of `Cn1nc(-c2cccc(CN[C@@H]3CCc4ccc(O)cc43)c2)c2cnc(NC3CCCC3)nc21`, the Inhibition in test [1] stood at 100%; in test [2], 76%; in test [3] it was 6%.
Take `CN(C)CCN(Cc1ccccc1-c1ccc(CNCCc2ccccc2)cc1)C(=O)NC1CCCCC1.O=C(O)C(F)(F)F`: the Inhibition turned out to be 88% in test [1], 89% in test [2] and 98% in test [3].
On to `O=C(NCCCCCN1CCC(c2c[nH]c3ccccc23)CC1)Nc1ccc(I)c(Cl)c1`, for which the Inhibition in test [1] is 99%; in test [2] it was 5%; in test [3] it was 88%.
For `CNC(=O)c1cnc(Nc2ccc(N3CCN(C)CC3)cc2)nc1Nc1cccc([N+](=O)[O-])c1.O=C(O)C(F)(F)F` the same measures were 100%, 100% and 31%.
As for `O=C(c1ccc(Cl)cc1)N1CCOC(CCN2CCC(c3ccccc3)CC2)(c2ccc(Cl)c(Cl)c2)C1` (stereo unspecified), the Inhibition came to 98% in test [1], 68% in test [2] and 19% in test [3].
